Laboratory results: PubChem BioAssay (Tox21)
Results filed as inconclusive are left out. A number with no mark means an inactive call. Calls come from the whole dose curve.
% is set by controls: 0 for no effect and ±100 for the full control effect.

The molecules below were run against Retinoic acid receptor RXR-alpha (Homo sapiens) (UniProt P19793) (assay: qHTS assay to identify small molecule agonists of the RXR signaling pathway (AID 1159527; note: nearly all actives have a fitted effect of over 35% in size)). Conditions: HEK293T RXRa-UAS-bla, beta-lactamase ratio, 16 h; series mostly up to 76.8 µM; activation: at the top concentration.
Sequence of Retinoic acid receptor RXR-alpha (Homo sapiens) (P19793 whole entry, looked up): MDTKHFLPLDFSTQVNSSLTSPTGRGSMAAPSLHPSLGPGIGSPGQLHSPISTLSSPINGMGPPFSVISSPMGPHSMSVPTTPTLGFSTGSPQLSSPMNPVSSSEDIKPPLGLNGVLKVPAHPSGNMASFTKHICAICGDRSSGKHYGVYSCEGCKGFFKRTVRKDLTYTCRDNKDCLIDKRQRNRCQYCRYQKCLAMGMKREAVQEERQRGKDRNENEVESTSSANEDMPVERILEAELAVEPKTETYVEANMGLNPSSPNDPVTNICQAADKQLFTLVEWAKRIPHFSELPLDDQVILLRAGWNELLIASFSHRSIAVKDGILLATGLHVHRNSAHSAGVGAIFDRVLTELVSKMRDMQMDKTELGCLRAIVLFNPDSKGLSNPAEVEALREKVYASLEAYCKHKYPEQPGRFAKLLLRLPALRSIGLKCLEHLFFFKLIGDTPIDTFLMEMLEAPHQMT
Procedure, shortened: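 Beta-lactamase reporter assay, agonist format. Engineered HEK 293T line, charcoal-stripped FBS at 2%, overnight (16 hr) exposure, fluorescence at 460 and 530 nm after 405 nm excitation.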
For `C[N+]1(C)[C@@H]2CC(OC(=O)[C@H](CO)c3ccccc3)C[C@H]1[C@@H]1O[C@@H]12` (stereo not given in full), the “activation” value was 9.06% [at 35.3 µM].
For `CC1=NN(c2cccc(S(=O)(=O)O)c2)C(=O)C1`, the “activation” value was 10.2%.
For `C[C@H]1C[C@H]2[C@@H]3CCC4=CC(=O)C=C[C@]4(C)[C@H]3C(=O)C[C@]2(C)[C@@]1(O)C(=O)CO`, the “activation” value was 5.35% [at 35.3 µM].
With `CCCc1nn(C)c2c(=O)[nH]c(-c3cc(S(=O)(=O)N4CCN(C)CC4)ccc3OCC)nc12` the “activation” value was -13.5% [at 35.3 µM].
`CN(C)C(=O)Oc1cccc([N+](C)(C)C)c1` was tested, and the “activation” value was 3.81% [at 35.3 µM].
With `CC[C@H]1OC(=O)[C@H](C)[C@@H](O[C@H]2C[C@@](C)(OC)[C@@H](O)[C@H](C)O2)[C@H](C)[C@@H](O[C@@H]2O[C@H](C)C[C@H](N(C)C)[C@H]2O)[C@](C)(OC)C[C@@H](C)C(=O)[C@H](C)[C@@H](O)[C@]1(C)O` the “activation” value was -3.09%.
With `OCCCCCO` the “activation” value was 15.7%.
In the case of `CCCCOCCOC(=O)COc1cc(Cl)c(Cl)cc1Cl`, the “activation” value is reported as -6.55%.
For `CC1(C)[C@@H]2CC[C@@]1(C)[C@H](O)C2`, the “activation” value was 11.3%.
With `CC(CO)(CO)[N+](=O)[O-]` the “activation” value was 0.771%.
In the case of `O=C(CO)[C@@H](O)[C@H](O)[C@@H](O)CO`, the “activation” value is reported as 4.31% [at 35.3 µM].
For `CC1CCC(CO)CC1` (stereo not given), the “activation” value was 4.3%.
`CC(C#N)(CCC(=O)O)N=NC(C)(C#N)CCC(=O)O` (stereo not given) was tested, and the “activation” value was 4.98%.
`CCN1CCOCC1` was tested, and the “activation” value was 3.12%.
For `C[C@@H]1C[C@H]2[C@@H]3C[C@H](F)C4=CC(=O)C(Cl)=C[C@]4(C)[C@@]3(F)[C@@H](O)C[C@]2(C)[C@@]1(O)C(=O)CO`, the “activation” value was -11.2% [at 35.3 µM].
In the case of `CC(C)NNC(=O)c1ccncc1`, the “activation” value is reported as 5.23% [at 35.3 µM].
`NC(=O)Cc1cccc2ccccc12` was tested, and the “activation” value was 15%.
In the case of `CCCC[N+](C)(CCCC)CCCC`, the “activation” value is reported as 7.33%.
`CCOC(=O)c1ccccc1` was tested, and the “activation” value was 6.83%.
With `C=CN1CCCCCC1=O` the “activation” value was 11.1%.
With `CO/N=C(\C(=O)N[C@@H]1C(=O)N2C(C(=O)O)=C(CSc3nc(=O)c(O)nn3C)CS[C@H]12)c1csc(N)n1` the “activation” value was 0.488% [at 35.3 µM].
In the case of `C[N+]1(CC2COC(c3ccccc3)(c3ccccc3)O2)CCCCC1` (stereo not given), the activation is reported as -0.901% [at 15.8 µM].
`CC/C=C\CCOC(C)OCC` (stereo not given) was tested, and the “activation” value was 4.01% [at 35.3 µM].
`O=C(O)c1cn(C2CC2)c2cc(N3CCNCC3)c(F)cc2c1=O` was tested, and the “activation” value was 11.2% [at 35.3 µM].
For `CC(C)c1ccc2ncccc2c1`, the “activation” value was 9.91%.
With `CC(=O)N1C[C@H](O)C[C@H]1C(=O)O` the “activation” value was 7.02% [at 35.3 µM].
`CCN[C@@H]1C[C@H](N)[C@@H](OC2OC(CN)=CCC2N)[C@H](O)[C@H]1O[C@H]1OC[C@](C)(O)[C@H](NC)[C@H]1O` (stereo not given in full) gave an activation of 6.62% [at 0.29 µM].
With `O=C1NC(=O)C2CC=CCC12` (stereo not given) the “activation” value was 14.3%.
With `N[C@H](C(=O)O)[C@@H](O)c1ccc(O)c(O)c1` the “activation” value was 7.09% [at 35.3 µM].
For `COc1ccnc(CS(=O)c2nc3cc(OC(F)F)ccc3[nH]2)c1OC` (stereo not given), the “activation” value was -14.8%.
